# Source: PubChem BioAssay (EPA / NIEHS)
# Activity calls are given as the source filed them. How the source made its calls: active means hit-call score of the fitted dose curve at least 0.9, where 1 is the maximum; inactive means score below 0.9.
# Key:
# Details in all cases: mRNA level, 48 h; actives raise or lower the signal
# [1] = read-out: ABC Transporter (ABCB11), ABCB11 (gene 8647); experiment: LTEA_HepaRG_ABCB11: Life Technologies and Expression Analysis (LTEA) Assay for ABC Transporter (ABCB11) using HepaRG (AID 2283463)
# Summary of the method: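 HepaRG, 48 h exposure, 8-pt half-log CRC top 100 uM, 0.5% DMSO vehicle, duplicates. Readout: TaqMan qRT-PCR of ABCB11 mRNA, housekeeping-normalized (ACTB/GAPDH/POLR2A). Bidirectional fit vs DMSO baseline.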
# [2] = read-out: ABC Transporter (ABCC2), ABCC2 (gene 1244); experiment: LTEA_HepaRG_ABCC2: Life Technologies and Expression Analysis (LTEA) Assay for ABC Transporter (ABCC2) using HepaRG (AID 2283464)
# Summary of the method: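 HepaRG, 48 h post-plating; serum-free induction medium; cpd 8-pt, 100 uM top, half-log, 0.5% DMSO, duplicate, 48 h. Readout: ABCC2 mRNA by qRT-PCR, norm. ACTB/GAPDH/POLR2A. Bidirectional fit vs DMSO baseline.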
# [3] = read-out: Broad substrate specificity ATP-binding cassette transporter ABCG2 (Homo sapiens) (UniProt Q9UNQ0); experiment: LTEA_HepaRG_ABCG2: Life Technologies and Expression Analysis (LTEA) Assay for ABC Transporter (ABCG2) using HepaRG (AID 2283465)
# Summary of the method: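 HepaRG, 48 h exposure, 8-pt half-log series from 100 uM, 0.5% DMSO vehicle, duplicates. Readout: ABCG2 transcript by qRT-PCR (Fluidigm array), housekeeping-normalized; bidirectional curve fit relative to DMSO baseline.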
# [4] = read-out: Peroxisomal acyl-coenzyme A oxidase 1 (ACOX1) gene, ACOX1 (gene 51); experiment: LTEA_HepaRG_ACOX1: Life Technologies and Expression Analysis (LTEA) Assay for Peroxisomal acyl-coenzyme A oxidase 1 (ACOX1) gene using HepaRG (AID 2283467)
# Summary of the method: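 HepaRG, 48 h chemical exposure, 8-pt half-log series from 100 uM top, 0.5% DMSO vehicle, duplicates. Readout: ACOX1 mRNA by Fluidigm qRT-PCR, housekeeping-normalized; bidirectional fit vs DMSO baseline.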
# [5] = read-out: Alkaline Phosphatase, Placental (ALPP) gene, ALPP (gene 250); experiment: LTEA_HepaRG_ALPP: Life Technologies and Expression Analysis (LTEA) Assay for Alkaline Phosphatase, Placental (ALPP) gene using HepaRG (AID 2283468);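 on AC50: differentiated human HepaRG liver cells in serum-free induction medium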
# Summary of the method: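 HepaRG, 48 h plating then 48 h dosing, serum-free induction medium, 0.5% DMSO. 8 conc, half-log, max 100 uM, duplicates. Endpoint: ALPP transcript by qRT-PCR, housekeeping-normalized; gain or loss fitted vs DMSO.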
# [6] = read-out: Bcl-2 (BAD) gene, BAD (gene 572); experiment: LTEA_HepaRG_BAD: Life Technologies and Expression Analysis (LTEA) Assay for Bcl-2 (BAD) gene using HepaRG (AID 2283469)
# Summary of the method: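 HepaRG, 48 h exposure, 8-pt half-log curve from 100 uM in 0.5% DMSO, duplicates. Readout: TaqMan qRT-PCR for BAD mRNA, housekeeping-normalised (ACTB/GAPDH/POLR2A); gain or loss fitted against DMSO baseline.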
# [7] = read-out: Bcl-2 (BAX) gene, BAX (gene 581); experiment: LTEA_HepaRG_BAX: Life Technologies and Expression Analysis (LTEA) Assay for Bcl-2 (BAX) gene using HepaRG (AID 2283470)
# Summary of the method: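 Gene expression measured by Fluidigm qRT-PCR with three housekeeping genes for normalisation. HepaRG cells, plated 48 h beforehand, treated 48 h at up to 100 uM (8-point, half-log) in 0.5% DMSO. Bidirectional fitting versus DMSO.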
# [8] = read-out: adenosine kinase (ADK) gene, ADK (gene 132); experiment: LTEA_HepaRG_ADK: Life Technologies and Expression Analysis (LTEA) Assay for adenosine kinase (ADK) gene using HepaRG (AID 2283471)
# Summary of the method: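 Following 48 h exposure of HepaRG cells in 0.5% DMSO (top concentration 100 uM, duplicate wells), ADK mRNA induction or suppression was measured by qRT-PCR, normalised to ACTB/GAPDH/POLR2A, and fitted bidirectionally relative to vehicle.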
# [9] = read-out: Alpha-fetoprotein (AFP) gene, AFP (gene 174); experiment: LTEA_HepaRG_AFP: Life Technologies and Expression Analysis (LTEA) Assay for Alpha-fetoprotein (AFP) gene using HepaRG (AID 2283472)
# Summary of the method: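 AFP transcript measured by TaqMan qRT-PCR with three housekeeping genes for normalization, after 48 h chemical treatment of HepaRG cells (top 100 uM, half-log steps, 0.5% DMSO). Gain or loss fitted against vehicle.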
# [10] = read-out: Apoptosis regulator Bcl-2 (Homo sapiens) (UniProt P10415); experiment: LTEA_HepaRG_BCL2: Life Technologies and Expression Analysis (LTEA) Assay for Bcl-2 gene using HepaRG (AID 2283475)
# Summary of the method: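 qRT-PCR of BCL2 transcript, normalized to three housekeeping genes (ACTB, GAPDH, POLR2A), after 48 h chemical exposure of HepaRG cells; concentrations top 100 uM with half-log dilutions, 0.5% DMSO vehicle, duplicates; changes up or down fitted relative to vehicle.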
# [11] = read-out: Bcl-2 (BID) gene, BID (gene 637); experiment: LTEA_HepaRG_BID: Life Technologies and Expression Analysis (LTEA) Assay for Bcl-2 (BID) gene using HepaRG (AID 2283476)
# Summary of the method: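 Duplicate 48 h treatments of HepaRG cells in serum-free induction medium spanned 100 uM downward in half-log steps, 0.5% DMSO. Transcript change quantified by qRT-PCR against three housekeeping genes, fitted up or down versus DMSO.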
# [12] = read-out: Caspase-3 (Homo sapiens) (UniProt P42574); experiment: LTEA_HepaRG_CASP3: Life Technologies and Expression Analysis (LTEA) Assay for cysteine-aspartic acid protease (CASP3) using HepaRG (AID 2283477)
# Summary of the method: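 Read-out is CASP3 mRNA level by TaqMan qRT-PCR in human HepaRG cells after 48 h chemical exposure. Eight half-log concentrations topping at 100 uM were tested in 0.5% DMSO; gain or loss was fitted relative to DMSO.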
# [13] = read-out: Cytochrome P450 (CYP24A1), CYP24A1 (gene 1591); experiment: LTEA_HepaRG_CYP24A1: Life Technologies and Expression Analysis (LTEA) Assay for Cytochrome P450 (CYP24A1) using HepaRG (AID 2283478)
# Summary of the method: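 HepaRG, 48 h chemical exposure, 8-pt half-log CRC from 100 uM, 0.5% DMSO vehicle, duplicates. Endpoint: CYP24A1 mRNA by Fluidigm TaqMan qRT-PCR, normalized ACTB/GAPDH/POLR2A; gain/loss fit vs DMSO.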
# [14] = read-out: Cytochrome P450 (CYP1A2), CYP1A2 (gene 1544); experiment: LTEA_HepaRG_CYP1A2: Life Technologies and Expression Analysis (LTEA) Assay for Cytochrome P450 (CYP1A2) using HepaRG (AID 2283479)
# Summary of the method: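 CYP1A2 transcript induction or loss, quantified by Fluidigm qRT-PCR against three housekeeping genes, was fitted bidirectionally against 0.5% DMSO controls. Human HepaRG cells received eight half-log concentrations from 100 uM over 48 h.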
# [15] = read-out: Cytochrome P450 (CYP2B6), CYP2B6 (gene 1555); experiment: LTEA_HepaRG_CYP2B6: Life Technologies and Expression Analysis (LTEA) Assay for Cytochrome P450 (CYP2B6) using HepaRG (AID 2283481)
# Summary of the method: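 HepaRG cells plated 48 h, switched to serum-free induction medium, then dosed 48 h (8 points, half-log from 100 uM, 0.5% DMSO). RNA isolated; CYP2B6 expression measured by qRT-PCR; gain or loss fitted relative to DMSO.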
# [16] = read-out: Cytochrome P450 2C19 (Homo sapiens) (UniProt P33261); experiment: LTEA_HepaRG_CYP2C19: Life Technologies and Expression Analysis (LTEA) Assay for CYP2C19 using HepaRG (AID 2283482)
# Summary of the method: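 Transcript levels of CYP2C19 were quantified by qRT-PCR after HepaRG cells were treated for 48 hours with test chemicals up to 100 uM (eight half-log concentrations, 0.5% DMSO vehicle). Gain or loss of signal was fitted relative to DMSO.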
# [17] = read-out: cysteine-aspartic acid protease (CASP8), CASP8 (gene 841); experiment: LTEA_HepaRG_CASP8: Life Technologies and Expression Analysis (LTEA) Assay for cysteine-aspartic acid protease (CASP8) using HepaRG (AID 2283480)
# Summary of the method: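 qRT-PCR readout of CASP8 mRNA, normalized to three housekeeping genes, after 48 h chemical exposure of HepaRG cells; 8-point half-log series, top 100 uM, 0.5% DMSO vehicle. Bidirectional curve fitting against DMSO baseline.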
# [18] = read-out: Apolipoprotein A-V (APOA5) gene, APOA5 (gene 116519); experiment: LTEA_HepaRG_APOA5: Life Technologies and Expression Analysis (LTEA) Assay for Apolipoprotein A-V (APOA5) gene using HepaRG (AID 2283474)
# Summary of the method: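 Readout is APOA5 transcript level by qRT-PCR on Fluidigm dynamic arrays, normalized to three housekeeping genes. HepaRG cultures received chemicals for 48 h at up to 100 uM (half-log steps, 0.5% DMSO), with gain or loss scored relative to DMSO.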
# Cytochrome P450 2C19 (Homo sapiens), sequence (P33261 whole entry, looked up): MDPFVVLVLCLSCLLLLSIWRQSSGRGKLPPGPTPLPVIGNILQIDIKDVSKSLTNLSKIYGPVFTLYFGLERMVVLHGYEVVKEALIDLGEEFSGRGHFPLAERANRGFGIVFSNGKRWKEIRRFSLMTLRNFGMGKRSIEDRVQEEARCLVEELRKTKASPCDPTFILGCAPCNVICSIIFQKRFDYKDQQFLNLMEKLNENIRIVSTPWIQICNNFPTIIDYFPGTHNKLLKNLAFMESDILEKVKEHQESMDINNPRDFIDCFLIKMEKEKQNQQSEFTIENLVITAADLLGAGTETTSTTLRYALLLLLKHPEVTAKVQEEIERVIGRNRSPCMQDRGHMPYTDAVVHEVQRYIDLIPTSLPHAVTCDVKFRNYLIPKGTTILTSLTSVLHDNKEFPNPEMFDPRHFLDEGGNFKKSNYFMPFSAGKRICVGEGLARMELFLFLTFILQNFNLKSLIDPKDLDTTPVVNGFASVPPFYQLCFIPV
# Apoptosis regulator Bcl-2 (Homo sapiens), sequence (P10415 whole entry, looked up): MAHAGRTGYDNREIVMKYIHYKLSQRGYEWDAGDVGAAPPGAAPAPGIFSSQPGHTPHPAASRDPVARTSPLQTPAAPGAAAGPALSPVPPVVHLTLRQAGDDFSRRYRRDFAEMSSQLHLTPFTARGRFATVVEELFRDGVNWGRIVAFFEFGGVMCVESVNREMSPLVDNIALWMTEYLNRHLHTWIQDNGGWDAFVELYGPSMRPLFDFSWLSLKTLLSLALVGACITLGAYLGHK
# Caspase-3 (Homo sapiens), sequence (P42574 whole entry, looked up): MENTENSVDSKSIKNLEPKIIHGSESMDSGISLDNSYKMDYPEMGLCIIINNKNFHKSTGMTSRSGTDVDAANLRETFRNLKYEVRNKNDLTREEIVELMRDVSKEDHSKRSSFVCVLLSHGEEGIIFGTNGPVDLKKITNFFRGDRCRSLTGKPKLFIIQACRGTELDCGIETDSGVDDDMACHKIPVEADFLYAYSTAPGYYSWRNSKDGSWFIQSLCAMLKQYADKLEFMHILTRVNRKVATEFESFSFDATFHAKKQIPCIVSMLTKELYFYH
# Broad substrate specificity ATP-binding cassette transporter ABCG2 (Homo sapiens), sequence (Q9UNQ0 whole entry, looked up): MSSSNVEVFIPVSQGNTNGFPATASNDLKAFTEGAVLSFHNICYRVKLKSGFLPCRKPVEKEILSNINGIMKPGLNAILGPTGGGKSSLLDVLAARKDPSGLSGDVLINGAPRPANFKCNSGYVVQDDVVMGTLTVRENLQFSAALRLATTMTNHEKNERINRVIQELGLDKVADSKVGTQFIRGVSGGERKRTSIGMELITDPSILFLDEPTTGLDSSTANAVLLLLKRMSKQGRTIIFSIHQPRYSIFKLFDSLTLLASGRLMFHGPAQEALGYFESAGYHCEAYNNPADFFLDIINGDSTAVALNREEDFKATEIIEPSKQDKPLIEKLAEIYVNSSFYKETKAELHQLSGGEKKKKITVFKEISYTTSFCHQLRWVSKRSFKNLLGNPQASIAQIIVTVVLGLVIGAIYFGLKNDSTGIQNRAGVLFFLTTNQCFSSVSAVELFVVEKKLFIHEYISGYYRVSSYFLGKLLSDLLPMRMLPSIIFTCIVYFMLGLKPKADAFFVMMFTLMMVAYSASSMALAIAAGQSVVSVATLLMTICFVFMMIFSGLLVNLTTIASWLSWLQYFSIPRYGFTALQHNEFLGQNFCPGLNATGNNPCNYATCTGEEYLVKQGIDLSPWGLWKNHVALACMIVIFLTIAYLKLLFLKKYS
smiles,measurement,setting,value
CC(C)(C)c1ccc(CSc2cnn(C(C)(C)C)c(=O)c2Cl)cc1,AC50,[1],2.21 µM (active)
same,AC50,[2],9.03 µM (active)
same,AC50,[3],2.89 µM (active)
same,outcome,[4],inactive
same,AC50,[5],1.08 µM (active)
same,outcome,[6],inactive
same,AC50,[7],6.27 µM (active)
same,outcome,[8],inactive
same,AC50,[9],2.47 µM (active)
same,AC50,[10],2.89 µM (active)
same,outcome,[11],inactive
same,outcome,[12],inactive
same,outcome,[13],inactive
same,AC50,[14],2.36 µM (active)
same,AC50,[15],1.54 µM (active)
same,AC50,[16],28 µM (active)
CCCCNC(=O)OCC#CI,AC50,[1],50 µM (active)
same,AC50,[2],50 µM (active)
same,AC50,[3],9.92 µM (active)
same,outcome,[4],inactive
same,AC50,[5],9.92 µM (active)
same,outcome,[6],inactive
same,outcome,[7],inactive
same,AC50,[8],50 µM (active)
same,outcome,[9],inactive
same,outcome,[10],inactive
same,outcome,[11],inactive
same,outcome,[12],inactive
same,outcome,[13],inactive
same,AC50,[14],31.1 µM (active)
same,outcome,[17],inactive
same,AC50,[15],30.6 µM (active)
same,AC50,[16],50 µM (active)
Cc1c(F)c(F)c(COC(=O)C2C(/C=C(\Cl)C(F)(F)F)C2(C)C)c(F)c1F (stereo unspecified),AC50,[1],50 µM (active)
same,outcome,[2],inactive
same,outcome,[3],inactive
same,outcome,[4],inactive
same,outcome,[5],inactive
same,outcome,[6],inactive
same,outcome,[7],inactive
same,outcome,[8],inactive
same,outcome,[9],inactive
same,outcome,[10],inactive
same,outcome,[11],inactive
same,outcome,[12],inactive
same,outcome,[13],inactive
same,outcome,[14],inactive
same,outcome,[17],inactive
same,outcome,[15],inactive
same,outcome,[16],inactive
CC(Oc1ccc(Cl)cc1Cl)C(=O)O (stereo unspecified),outcome,[1],inactive
same,outcome,[2],inactive
same,outcome,[3],inactive
same,outcome,[4],inactive
same,outcome,[5],inactive
same,outcome,[6],inactive
same,outcome,[7],inactive
same,outcome,[8],inactive
same,outcome,[9],inactive
same,outcome,[18],inactive
same,outcome,[10],inactive
same,outcome,[11],inactive
same,outcome,[12],inactive
same,outcome,[13],inactive
same,outcome,[14],inactive
same,outcome,[15],inactive
same,outcome,[16],inactive
CCOC(=O)C(Cl)Cc1cc(-n2nc(C)n(C(F)F)c2=O)c(F)cc1Cl (stereo unspecified),outcome,[1],inactive
same,outcome,[2],inactive
same,outcome,[3],inactive
same,outcome,[4],inactive
same,outcome,[5],inactive
same,outcome,[6],inactive
same,outcome,[7],inactive
same,outcome,[8],inactive
same,outcome,[9],inactive
same,outcome,[18],inactive
same,outcome,[10],inactive
same,outcome,[11],inactive
same,outcome,[12],inactive
same,outcome,[13],inactive
same,outcome,[14],inactive
same,AC50,[15],50 µM (active)
same,AC50,[16],41.1 µM (active)
CCOP(=S)(OCC)SCn1c(=O)oc2cc(Cl)ccc21,outcome,[1],inactive
same,outcome,[2],inactive
same,outcome,[3],inactive
same,outcome,[4],inactive
same,outcome,[5],inactive
same,outcome,[6],inactive
same,outcome,[7],inactive
same,outcome,[8],inactive
same,outcome,[9],inactive
same,outcome,[10],inactive
same,outcome,[11],inactive
same,outcome,[12],inactive
same,outcome,[13],inactive
same,AC50,[14],75.3 µM (active)
same,outcome,[17],inactive
same,AC50,[15],17.7 µM (active)
same,outcome,[16],inactive
